# In PubChem BioAssay AID602197 (NMMLSC, 2012):
# The list shows a part of the results. Values without a mark were called inactive. Rule as the data show it: active = response above about 24%; inactive = the rest.
# Assay: V-ATPase regulators in yeast, one dose – S. cerevisiae, pH-sensitive GFP, second cherry-pick, confirmation (AID 602197);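 also: plate controls were vehicle wells for no effect and positive control wells for full effect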
# Details: S. cerevisiae pHLuorin cytosolic pH, V-ATPase proton transport; at 10 µM; hits give high values
row,Compound,response [%]
1,Cc1ccccc1N1C(=O)NC(=O)/C(=C\c2cc(C)n(C)c2C)C1=O,1.24
2,CC(=O)Nc1ccc(C(=O)C(Cc2ccccc2)N(C)C)cc1 (configuration not stated),2.66
